A selection: hits, their analogues and other compounds. The true share with any hit is near 15%.
ALOX12 inh: blocks human arachidonate 12S-lipoxygenase; P18054; Potency, µM (titrated, usually from 108 µM), inactives show at the highest dose activity change, negative = inhibition, actives largely listed as inhibitors; purified 12hLO, xylenol orange hydroperoxide absorbance; 580,000 tested, 1.1% active
Target sequence (P18054 whole entry, looked up): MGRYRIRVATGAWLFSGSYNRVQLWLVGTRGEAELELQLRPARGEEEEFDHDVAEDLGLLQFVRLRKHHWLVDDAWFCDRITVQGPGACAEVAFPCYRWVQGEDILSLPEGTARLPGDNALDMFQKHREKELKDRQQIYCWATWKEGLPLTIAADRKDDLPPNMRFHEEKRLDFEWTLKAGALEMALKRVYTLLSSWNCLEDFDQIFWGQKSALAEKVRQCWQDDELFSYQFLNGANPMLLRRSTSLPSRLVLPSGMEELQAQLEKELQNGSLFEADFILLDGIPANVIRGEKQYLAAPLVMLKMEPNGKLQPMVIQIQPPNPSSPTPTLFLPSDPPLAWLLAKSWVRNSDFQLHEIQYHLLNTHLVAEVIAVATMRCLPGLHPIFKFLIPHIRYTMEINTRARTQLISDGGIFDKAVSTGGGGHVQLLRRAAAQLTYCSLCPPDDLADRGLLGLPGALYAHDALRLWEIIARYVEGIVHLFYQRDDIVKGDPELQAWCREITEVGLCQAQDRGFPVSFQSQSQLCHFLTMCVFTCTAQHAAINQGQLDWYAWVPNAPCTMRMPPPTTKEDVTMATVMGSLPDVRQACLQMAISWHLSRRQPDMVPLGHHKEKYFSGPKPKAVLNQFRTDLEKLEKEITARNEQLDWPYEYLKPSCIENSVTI
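Purified human 12hLO (150 nM final) in 25 mM Hepes, 0.01% Triton X-100, pH 7.0 was preincubated 15 min at room temperature with compound. Then 40 uM arachidonic acid was added, 30 min. Hydroperoxide was read by Fe-XO absorbance ratio 573/405 nm.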
ELG1 DNA repair: blocks ELG1-dependent DNA repair in HEK293T cells; Potency, µM (doses to about 46.1 µM), inactives show top-dose activity change, negative = inhibition, most hits filed as inhibitors; HEK293T ELG1-luciferase reporter, luminescence, 16 h; DNA damage induced by 5-fluorouridine; 330,000 tested, 2.3% active; note: nearly all actives have a fitted effect of over 55% in size
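In this reporter screen, reduction of luminescence relative to DMSO vehicle indicated activity. Compounds and 5-fluorouridine were added together to 2,000 cells per well, incubated for 16 hr at 37 °C, then developed with ONE-Glo.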
RORgamma inh: ROR gamma (mouse) transcription inhibition. P51450. Drosophila S2 Gal4-RORgamma UAS-luciferase reporter, 20 h. Potency, µM (highest dose often 53.6 µM), inactives show at the highest dose activity change, negative = inhibition, actives largely listed as inhibitors. 310,000 tested, 5.4% active. AID 2551; note: nearly all actives have a fitted effect of over 60% in size
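In this cell-based reporter format, copper sulfate (700 uM final) drives Gal4–ROR gamma fusion expression from a metallothionein promoter in Drosophila Schneider cells; compounds preincubated 1 hr, reporter read after 20 hr at ambient temperature.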
DT40 TDP1 CPT: growth inhibition of DT40 Tdp1-/-;hTDP1 cells with camptothecin (screen for TDP1 inhibitors); AID 686979; Potency, µM (series often up to 46.2 µM), without a hit: at the top dose activity change, negative = growth inhibition, usual class: inhibitors; 420,000 tested, 12% active; chicken DT40 Tdp1-/-;hTDP1 cells + 20 nM CPT, ATP luminescence, 48 h; note: nearly all actives have a fitted effect of over 55% in size
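Cell growth measured by CellTiter-Glo luminescence after a minimum 48 h, 37 C compound exposure with 20 nM CPT in Tdp1-knockout DT40 cells stably expressing hTDP1, seeded 400/well; qHTS titration format.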
VP16 counter: inhibits Gal4-VP16 luciferase reporter, ROR gamma counter-screen. 310,000 tested, 3.5% active. AID 2546. Potency, µM (series often up to 53.6 µM), without a hit: at the highest dose activity, negative = inhibition, hits mostly inhibitors. Drosophila S2 Gal4-VP16 UAS-luciferase, luminescence, 20 h;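 note: Gal4-VP16 expression switched on by copper sulfate through the metallothionein promoter; nearly all actives have a fitted effect of over 50% in size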
TDP1 cell noCPT: qHTS for Inhibitors of human tyrosyl-DNA phosphodiesterase 1 (TDP1): qHTS in cells in absence of CPT | 420,000 tested, 15% active | Potency, µM (series often up to 46.2 µM), without a hit: at the highest dose activity change, negative = growth inhibition, most hits filed as inhibitors | AID 686978, 2013 | DT40 Tdp1-/- hTDP1 cells, no CPT, ATP luminescence, 48 h; note: nearly all actives have a fitted effect of over 55% in size
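Camptothecin absent (DMSO only). Human TDP1-complemented DT40 knockout cells, 400 cells/well, 37 °C for minimum 48 hr; ATP measured via CellTiter-Glo, 30 min dark incubation, luminescence.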
An asterisk follows results filed as active; i = inactive; ? = inconclusive; . = no result shown; [ ] = remark or other dose. Calls come from the whole dose curve; as a rule, active = well fitted curve in the direction sought with a large enough effect; inconclusive = small, poorly fitted or top-dose-only effect, or another doubt; inactive = no such curve, though single readings can be large; an effect the other way counts as inactive or inconclusive. % is set by controls: 0 for no effect and ±100 for the full control effect; potency is the fitted concentration of half-maximal effect.

SMILES | ALOX12 inh | ELG1 DNA repair | RORgamma inh | DT40 TDP1 CPT | VP16 counter | TDP1 cell noCPT
O=C(N/N=C/c1[nH]c2ccccc2c1Cl)c1cccc(Br)c1 | ? | ? | 3.16µM* | 4.1% | 7.94µM* | ?
O=C(Nc1ccccc1O)c1cc(-c2ccccc2)nc2ccccc12 | -1.2% | . | . | . | . | .
Fc1ccc(CN2CCCN(Cc3nc(-c4ccc5c(c4)OCO5)no3)CC2)cc1 | 3.0% | -3.5% | 13.9% | ? | -3.8% | ?
CC(=O)NC1(C)CCCN(Cc2cccc(Nc3cccc(C#N)c3)c2)C1 (configuration not stated) | 8.7%[176 µM] | . | . | . | . | .
Cn1c(=O)c2c(nc(NCc3cccnc3)n2Cc2cccc(C(F)(F)F)c2)n(C)c1=O | 1.4% | ? | ? | 18.4µM* | ? | 7.31µM*
N#CCCn1cc(/C=N/NC(N)=S)c(-c2ccccc2)n1 | 25.1µM* | ? | 6.31µM* | ? | 7.08µM* | ?
CC(C)Oc1ccc(C(=O)Nc2ncn[nH]2)cc1 | 30.4% | ? | ? | 1.5% | ? | -2.0%
O=C(Nc1cccc(C(F)(F)F)c1)C(Sc1ncnc2ccccc12)c1ccccc1 (configuration not stated) | -16.9% | -9.3% | -1.0% | ? | 0.0% | 20.6µM*
CCc1ccc2c(c1)NC(c1cccnc1)=NC(c1ccc(C(C)(C)C)cc1)=N2 | -7.2% | . | . | 18.4µM* | . | ?
O=C1CN(C(=O)CNc2ccccc2C(=O)Nc2ccc(F)cc2)c2ccccc2N1 | -1.5% | . | . | . | . | .
C=CCNC(=S)N/N=C/c1ccccc1C(F)(F)F | 2.4% | . | . | . | . | .
CC(C)c1nnc(NC(=O)NCC(O)c2ccccc2F)s1 (configuration not stated) | 3.9% | . | . | . | . | .
O=C(NC(=S)NC(=O)c1ccccc1F)c1ccccc1F | ? | ? | ? | 5.2% | 5.62µM* | ?
N#Cc1ccc(Oc2ccc(C(=O)OCC(=O)c3ccc(Cl)cc3)cc2)cc1C#N | 3.5% | . | . | . | . | .
O=C(NC1CCCC1)C1CCCN(C2CCN(Cc3ccncc3)CC2)C1 (configuration not stated) | 10.7% | . | . | . | . | .
N#C/C(=C/c1ccc2c(c1)OCO2)C(=O)Nc1ccc(O)cc1 | 0.7% | ? | 20.8% | 7.31µM* | -3.8% | 11.6µM*
CCN1C(=O)[C@H]2[C@@H](c3ccc(C)cc3)N[C@]3(CCCN(Cc4ccc(C(F)(F)F)cc4)C3=O)[C@H]2C1=O | ? | . | . | 13µM* | . | 10.3µM*
CC(=O)c1ccc(N2CCN(C(=S)Nc3ccccc3F)CC2)cc1 | -9.2% | 5.7% | 34.4% | ? | -10.7% | 7.31µM*
NC(=O)CCCc1nc(-c2ccccc2)no1 | 150.7% | 16.7% | -1.2% | 9.3% | -14.1% | -5.5%
O=C(CCN1C(=O)/C(=C/c2ccc(Cl)cc2)SC1=S)Nc1cccnc1 | -22.2% | 6.6% | -1.4% | 29.1µM* | -16.1% | ?
COc1ccc(CNCCCn2cnc(C(=O)Nc3ccc(C)c(C)c3)n2)cc1 | ? | . | . | ? | . | 16.4µM*
CC(C)N1C(=O)C2(CCCCC2)C1C(=O)NCCCN1CCN(c2ccccc2)CC1 (configuration not stated) | -8.7% | . | . | . | . | .
O=C(CSc1nc2ccccc2s1)Nc1ccc(F)cc1F | 47.0% | . | . | . | . | .
O=C(C1=C[C@H](C2CCCCC2)C[C@H](OCc2ccc(CO)cc2)O1)N1CCN(Cc2ccc3c(c2)OCO3)CC1 | . | -13.0% | 3.2% | ? | -11.7% | ?
CC(=O)c1cccc(NC(=O)c2ccc(-c3c(C)noc3C)c3ccoc23)c1 | ? | . | . | 16.4µM* | . | ?
SMILES | ALOX12 inh | ELG1 DNA repair | RORgamma inh | DT40 TDP1 CPT | VP16 counter | TDP1 cell noCPT
CN(C)c1ccc(C(C(=O)NCc2ccccc2)N(Cc2cccnc2)C(=O)c2snc(C(N)=O)c2N)cc1 (configuration not stated) | -14.8% | ? | 34.2% | 20.6µM* | 21.7% | 16.4µM*
COc1ccccc1N1CCCc2ncc(C(=O)Nc3cccc(F)c3)cc21 | 13.3%[176 µM] | . | . | . | . | .
COc1ccc2cc(C#N)c(N3CCOCC3)nc2c1 | ? | -26.5% | 30.8% | ? | -7.8% | ?
O=C(O)CCCn1c(=S)[nH]c2c(sc3ccc([N+](=O)[O-])cc32)c1=O | 17.8µM* | 2.4% | -36.8% | 5.5% | -10.6% | 10.0%
COC(=O)c1c(NC(C)=O)sc2c1CCCC2 | -1.0% | 23.5% | -7.1% | -1.0% | -2.8% | ?
Cc1ccc2c(c1)COc1c3ccc(C(=O)NCC4CC4)cc3nn1-2 | 8.9% | ? | -38.8% | ? | -24.3% | 20.6µM*
COc1ccc(NC(=S)N(CCc2c(C)[nH]c3ccccc23)Cc2cccnc2)cc1 | 8.1% | -23.8% | ? | ? | 8.9% | -25.0%
COCCNC(=O)[C@@H]1C[C@H](Oc2ccccc2)CN1C(=O)c1n[nH]c(=O)c2ccccc12 | 32.4% | . | . | . | . | .
O=C1CN(C(=O)CSc2nc3ccccc3n2CCc2ccccc2)c2ccccc2N1 | 0.2% | ? | 4.9% | ? | 2.9% | 23.1µM*
COc1ccc([C@@H](NC(=O)Cc2csc(C(C)=O)c2)C2CC(O)C2)cn1 (some centres not stated) | 57.4% | . | . | . | . | .
Cc1nnc(SC(C)C(=O)NC2CCCc3ccccc32)n1-c1ccccc1 (configuration not stated) | 5.4% | 4.8% | -25.3% | 0.3% | 1.0% | -11.9%
Cc1ccc(C(=O)N(CN2CCCC2=O)c2ccc(F)cc2)cc1C | 0.9% | -4.6% | 7.0% | ? | 15.4% | 25.9µM*
Cc1ccc(CCC(=O)N2CC[C@@](O)(C3CCOCC3)[C@H](C)C2)cc1 | 10.1% | . | . | . | . | .
CCOc1ccc(C(=O)Nc2ccc(S(=O)(=O)N(Cc3ccccc3)c3ccccc3)cc2)cc1 | -8.3% | . | . | 5.8µM* | . | 5.17µM*
CN(Cc1cccc(Cl)c1)C(=O)C1CSC2(C)CCC(=O)N12 (configuration not stated) | -10.2% | 2.6% | 7.9% | 18.4µM* | 12.1% | 20.6µM*
CCOC(=O)c1c(C)n(C)c2ccc(OCC(O)CN3CCN(C)CC3)cc12 (configuration not stated) | 0.0% | -0.3% | -18.2% | -3.7% | 5.1% | -9.9%
O=C(Nc1ccccc1N1CCOCC1)c1ccc([N+](=O)[O-])s1 | 48.4% | ? | . | 16.4µM* | . | 16.4µM*
Cc1ccc(C2Cn3nnc(-c4noc(-c5ccoc5)n4)c3CO2)cc1 (configuration not stated) | 36.8% | . | . | . | . | .

Screening results from PubChem BioAssay.
